We go through 44 sequences from the supplement of paper PMC11417369.

± gives the standard deviation of the averaged measurements. Over roughly 25,000 sequences, “ln(normalized median fluorescence intensity)” has its median near 10; the highest 2% begin near 12. This excerpt belongs to a sample that is enriched for the highest values.

In this assay the test system is PfAP2-G AP2 domain (GST-tagged). The experiment in a line: gcPBM binding intensity (ln(normalized median fluorescence intensity)); higher = stronger DNA binding. The method in brief:
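Plasmodium falciparum DNA-binding domains carrying a GST tag were expressed in E. coli and applied for 1 h, at about 25 μg on average, to an Agilent 4 × 180k array. The array held primer-extended double-stranded 36-bp intergenic genomic probes together with negative controls, and binding took place in 1× PBS with 1% milk, 0.2 mg/ml BSA, 0.5% salmon testes DNA and 0.03% Triton X-100. An Alexa488 anti-GST antibody detected bound protein, and the array was scanned at 488 nm. Binding intensity is taken as the highest Masliner-normalised natural-log median intensity across replicate spots of either probe orientation.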
In the case of “TGTTGTATTTTTACAACACACATTTAATCCATTTAA [CACACA_site1507]”, the “gcPBM binding intensity (ln)” value was 10 ± 0.27.
Then “ATACTATAATAATACACACTCATTAGATATATAAAG [CACACA_site7787]”, with 9.99 ± 0.12.
With “CAAATGGTAAATGAAAGTACAAATTGTTTTGATTAA [XGTACX_site1536]” the figure was 10.8 ± 0.4; with “GACAAATTATTGTGTACACAATATTATTATATATAC [CACACA_site6020]”, 11.6 ± 0.89; with “GGGAAAGAACCATATACATGCATATTTACCGTTAAA [TGCATGCA_site519]”, 10 ± 0.28.
In the case of “TAAAATAAAAATTAAAGTACATATGTATATATATAT [XGTACX_site3984]”, the “gcPBM binding intensity (ln)” value came out at 11.1 ± 0.88.
Then “ATAAATATCATATATATACACACGTAATACATAATA [CACACA_site4001]”, with 9.935 ± 0.092; and “AAATATATATAAGCGTGTACACATTCTGAGTGTTGT [XGTACX_site1088]”, with 11.7 ± 1.1.
With “AATAGGGTCATTCAAAAAAAAAAAAAATAATAATAC [CACACA_negctrl_site644]” the figure was 10.1 ± 0.29.
Then “TTACAAATAATTTGTTGTACGCTTTTTTTCTTTTTT [XGTACX_site7199]”, with 11.7 ± 1.1; and “TATTCATATTCCAAGTGTACACATAAATCCCTAATA [XGTACX_site4131]”, with 11.5 ± 0.9.
For the sequence “TTATTAAATTTTTTTTGTACTTATATATATATATAT [XGTACX_site2443]”, the “gcPBM binding intensity (ln)” value was found to be 11.2 ± 0.79.
With “TGATTATCCTATATATATTTCATAATGGAAAAAAAT [TGCATGCA_negctrl_site444]” the figure was 9.89 ± 0.35; with “AAGGCATACAATACCTGTACGCAACCTTAAAAAGAA [XGTACX_site6070]”, 11.5 ± 0.91; with TCTATTTTCTTATGAATGCACTAATTTATAAAACGT, 10.1 ± 0.13.
Then “TATCATATATGAAGGTGTACGATTTATTATATAAAT [XGTACX_site7010]”, with 11.4 ± 0.95; and “TTAAAATTAAAAATAGGTACACATATGAACAAGGAC [XGTACX_site1180]”, with 11.5 ± 0.78.
Then “AAAAAAAAAAAGAAGGGTACATATTATATATAATAT [XGTACX_site6204]”, with 11.2 ± 0.76; and “TATAAGAATAAAAAGGGTACATAAAATAATAATATA [XGTACX_site2355]”, with 11.3 ± 0.73; and “ATTATAAGAAGGGGGGGTACATAAATATAAATGTAT [XGTACX_site5624]”, with 11.9 ± 0.95.
Consider “ATATATATTATATGCACACTAATAAGACTATTTAAA [CACACA_site3554]”, for which the “gcPBM binding intensity (ln)” value amounted to 10.1 ± 0.23.
Then “TAGAAGCATTGACACACACACATACATACACATACA [CACACA_site6802]”, with 10.2 ± 0.26; and “TTACATATTTTTTAACGTACATAAATATATATGTAT [XGTACX_site8406]”, with 11.4 ± 0.79.
With “ATAAATAAAATAAAAGCACACAAAATGTAAATAATT [CACACA_site8895]” the figure was 10.04 ± 0.057; with “ATATAATTTAATTTCTGTACATAAGAGAAAAAACAA [XGTACX_site4865]”, 11.1 ± 0.64; with “ATATATATATATATATGTACGTACTCAGTTATGCCT [XGTACX_site453]”, 11.7 ± 1.2.
As for “TATATATATATTATATGTACGTATGTATGTATATAT [XGTACX_site6451]”, the “gcPBM binding intensity (ln)” value worked out at 11.3 ± 0.8.
With “GTATATATGTATGTATGTACGTATATAGTTATGTAT [XGTACX_site6769]” the figure was 11.6 ± 0.93; with “TCCTCGCGTAATACTTTTCAAATAAAAAAAATAAAA [TGCATGCA_negctrl_site403]”, 10.5 ± 0.48; with “ATTTGTGTATATTAGAGTACATAAAATTAGAGGAAC [XGTACX_site1654]”, 11.6 ± 0.92.
With “ATAACCACATAAAATATAATTATATATATATATATA [CACACA_negctrl_site603]” the figure was 9.87 ± 0.26; with “TTTATTTTTCATTGGGGTACACAAGTTTATTTTATT [XGTACX_site4263]”, 11.7 ± 0.96; with “TTTTTTTTTTTTATTTGTACACATTTTCATATTTTT [XGTACX_site4406]”, 11.3 ± 0.98.
With “GTTTATTTTTTCATTTGTACACATAAATAAATATAT [XGTACX_site7752]” the figure was 11.5 ± 0.75; with “TTATTTTTTTATTCATGTACACAAGAACATTTCATT [XGTACX_site5744]”, 11.3 ± 0.67.
Consider “TCATTTATTTTTCTTTGTACACAAAAGTTTTTATGT [XGTACX_site690]”, for which the “gcPBM binding intensity (ln)” value was 11.4 ± 0.9.
With “TTTATTTTTCATTGGGGTACACAAGTTTATTTTTGA [XGTACX_site4262]” the figure was 11.7 ± 0.86; with “GCTTAATACAGAATAACACACAAAATAAATAAATAA [CACACA_site4041]”, 10 ± 0.12; with “TTTTGGATGAACAGTACATGCAAAAACAAACTTGTA [TGCATGCA_site16]”, 10.8 ± 0.37.
Regarding “ATATCTTCACTTATATGTACTTACATTTTTTTTTTT [XGTACX_site8696]”, the “gcPBM binding intensity (ln)” value worked out at 11.4 ± 0.81.
With “AGGAGGTCAGTTCACAGTACCCAGAAACTCTACGAG [XGTACX_site2006]” the figure was 11.1 ± 0.73; with “AAATATAATTAATGATGTACACTTATAGATATTGAT [XGTACX_site8435]”, 11.4 ± 0.68; with “ATATAATTACATTGATGTACACGAAATGATTAACAT [XGTACX_site5183]”, 11.7 ± 1.1.
As for “ATATATATTTTTATAACACACAATGATGTACATTAC [CACACA_site1076]”, the “gcPBM binding intensity (ln)” value amounted to 11.3 ± 0.84.
